The results in this text go back to paper PMC7862700, “An all-to-all approach to the identification of sequence-specific readers for epigenetic DNA modifications on cytosine”.

Assay in all cases: DAPPL (digital affinity profiling via proximity ligation, sequencing); 10 mM Tris-HCl pH 7.5, 50 mM NaCl, 1 mM DTT, 4% glycerol, room temperature, 30 min; GST-TFs on glutathione beads, 16-mer random dsDNA library, 0.1% formaldehyde crosslink after washing; high values mean tight binding
Details in all cases: protein: recombinant; tags: N-terminal GST; dsDNA, one strand shown

The target of one assay is T1, ELK1 (Homo sapiens, UniProt P19419 1-428).
T1 sequence: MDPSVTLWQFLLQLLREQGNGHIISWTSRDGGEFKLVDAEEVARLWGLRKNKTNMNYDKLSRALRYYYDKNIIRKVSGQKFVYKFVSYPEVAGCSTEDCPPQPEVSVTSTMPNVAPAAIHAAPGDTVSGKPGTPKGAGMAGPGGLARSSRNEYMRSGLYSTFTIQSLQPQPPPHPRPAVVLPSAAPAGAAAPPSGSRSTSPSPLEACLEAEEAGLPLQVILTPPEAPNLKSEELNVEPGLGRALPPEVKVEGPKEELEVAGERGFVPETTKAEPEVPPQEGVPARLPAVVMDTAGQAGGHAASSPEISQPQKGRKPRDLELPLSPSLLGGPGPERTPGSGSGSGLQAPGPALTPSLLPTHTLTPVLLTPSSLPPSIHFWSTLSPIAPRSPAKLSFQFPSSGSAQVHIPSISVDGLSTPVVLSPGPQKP
A digest of the protocol: (§1)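 Each value of binding signal is a hexamer's read frequency for a factor divided by the same hexamer's frequency in the tag-only sample. Barcoded, bead-captured GST fusions of human transcription factors made in yeast were pooled with that sample and incubated with 200 nmole of a random double-stranded 16-mer DNA library in Tris/NaCl/DTT/glycerol buffer at room temperature for 30 min. Washing, 0.1% formaldehyde crosslinking, proximity ligation, PCR and Illumina NextSeq500 sequencing followed.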

The target in a further assay is T2, ERG (Homo sapiens, UniProt P11308 1-479).
T2 sequence: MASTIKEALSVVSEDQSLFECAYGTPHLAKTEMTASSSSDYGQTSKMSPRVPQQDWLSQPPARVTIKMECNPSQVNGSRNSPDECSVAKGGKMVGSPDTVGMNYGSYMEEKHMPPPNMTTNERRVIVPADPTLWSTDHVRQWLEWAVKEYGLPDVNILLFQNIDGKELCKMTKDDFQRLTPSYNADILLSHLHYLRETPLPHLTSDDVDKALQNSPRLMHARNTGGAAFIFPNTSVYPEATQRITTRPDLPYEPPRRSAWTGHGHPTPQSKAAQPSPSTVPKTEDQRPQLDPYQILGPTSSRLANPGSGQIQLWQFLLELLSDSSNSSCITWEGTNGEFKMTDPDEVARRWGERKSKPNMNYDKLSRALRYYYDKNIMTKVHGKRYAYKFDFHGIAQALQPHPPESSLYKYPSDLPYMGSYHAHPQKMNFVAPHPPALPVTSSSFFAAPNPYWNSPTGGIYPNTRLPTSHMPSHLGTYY
A digest of the protocol:
as §1

For a further assay, the target named is ELF1 (Homo sapiens, UniProt P32519 1-619). An outline of the steps:
as §1

A further assay deals with T3, EHF (Homo sapiens, UniProt Q9NZC4 1-300).
T3 sequence: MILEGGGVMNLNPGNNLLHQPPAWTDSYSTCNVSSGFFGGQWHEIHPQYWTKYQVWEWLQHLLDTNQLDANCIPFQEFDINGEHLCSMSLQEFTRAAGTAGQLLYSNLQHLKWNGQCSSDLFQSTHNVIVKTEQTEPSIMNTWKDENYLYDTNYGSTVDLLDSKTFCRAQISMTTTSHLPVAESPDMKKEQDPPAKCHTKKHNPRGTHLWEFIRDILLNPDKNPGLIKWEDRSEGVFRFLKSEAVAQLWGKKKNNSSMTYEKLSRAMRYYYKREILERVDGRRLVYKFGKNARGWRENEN
A digest of the protocol: as §1

The target of another assay is SPI1 (Homo sapiens, UniProt P17947 1-270). A digest of the protocol: as §1
For another assay, the target named is T4, SPIC (Homo sapiens, UniProt Q8N5J4 1-248).
T4 sequence: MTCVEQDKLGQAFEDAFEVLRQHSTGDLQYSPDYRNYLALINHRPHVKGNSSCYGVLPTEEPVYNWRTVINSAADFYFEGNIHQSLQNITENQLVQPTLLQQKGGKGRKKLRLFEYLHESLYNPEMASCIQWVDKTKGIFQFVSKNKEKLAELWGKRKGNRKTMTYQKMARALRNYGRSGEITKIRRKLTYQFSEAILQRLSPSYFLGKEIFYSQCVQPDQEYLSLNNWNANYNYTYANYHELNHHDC
An outline of the steps:
as §1

A further assay addresses ELF4 (Homo sapiens, UniProt Q99607 1-663). A digest of the protocol:
as §1

For another assay, the target named is T5, ELK4 (Homo sapiens, UniProt P28324-2 1-405).
T5 sequence: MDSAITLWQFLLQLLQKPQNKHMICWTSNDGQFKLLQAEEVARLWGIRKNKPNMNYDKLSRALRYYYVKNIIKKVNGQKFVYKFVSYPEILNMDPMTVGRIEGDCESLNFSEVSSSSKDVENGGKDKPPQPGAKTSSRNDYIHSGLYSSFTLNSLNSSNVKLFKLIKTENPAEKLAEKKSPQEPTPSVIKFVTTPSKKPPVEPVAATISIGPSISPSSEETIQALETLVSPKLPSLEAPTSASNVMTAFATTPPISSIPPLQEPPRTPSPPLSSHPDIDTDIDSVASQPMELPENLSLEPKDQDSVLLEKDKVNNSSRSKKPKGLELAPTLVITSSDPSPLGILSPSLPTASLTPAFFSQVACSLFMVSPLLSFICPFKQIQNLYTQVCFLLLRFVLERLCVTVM
A digest of the protocol: as §1

The target in a further assay is T6, ELF3 (Homo sapiens, UniProt P78545 1-371).
T6 sequence: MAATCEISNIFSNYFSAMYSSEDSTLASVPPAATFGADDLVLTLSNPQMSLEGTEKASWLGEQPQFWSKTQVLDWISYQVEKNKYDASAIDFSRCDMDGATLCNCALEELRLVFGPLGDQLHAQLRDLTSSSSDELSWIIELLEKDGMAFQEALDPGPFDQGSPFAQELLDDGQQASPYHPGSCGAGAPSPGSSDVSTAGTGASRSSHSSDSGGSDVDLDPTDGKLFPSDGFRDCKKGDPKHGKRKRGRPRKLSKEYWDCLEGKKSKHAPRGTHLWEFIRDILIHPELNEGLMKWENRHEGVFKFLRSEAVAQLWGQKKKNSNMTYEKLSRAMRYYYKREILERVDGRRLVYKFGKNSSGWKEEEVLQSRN
A digest of the protocol: as §1

A further assay deals with ETV1 (Homo sapiens, UniProt P50549 1-477). A digest of the protocol: as §1
For another assay, the target named is T7, ETV3L (Homo sapiens, UniProt Q6ZN32 1-361).
T7 sequence: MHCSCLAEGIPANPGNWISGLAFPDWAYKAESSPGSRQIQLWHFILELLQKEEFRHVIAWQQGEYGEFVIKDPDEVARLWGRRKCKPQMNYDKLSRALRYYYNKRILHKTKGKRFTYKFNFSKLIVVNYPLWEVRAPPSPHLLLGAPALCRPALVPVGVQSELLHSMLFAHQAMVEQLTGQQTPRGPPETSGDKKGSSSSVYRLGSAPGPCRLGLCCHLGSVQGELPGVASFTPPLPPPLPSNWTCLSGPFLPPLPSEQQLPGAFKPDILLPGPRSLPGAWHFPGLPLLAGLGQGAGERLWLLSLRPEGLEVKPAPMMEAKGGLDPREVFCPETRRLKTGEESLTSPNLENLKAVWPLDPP
A digest of the protocol: as §1

In another assay the target is T8, ETS2 (Homo sapiens, UniProt P15036 1-469).
T8 sequence: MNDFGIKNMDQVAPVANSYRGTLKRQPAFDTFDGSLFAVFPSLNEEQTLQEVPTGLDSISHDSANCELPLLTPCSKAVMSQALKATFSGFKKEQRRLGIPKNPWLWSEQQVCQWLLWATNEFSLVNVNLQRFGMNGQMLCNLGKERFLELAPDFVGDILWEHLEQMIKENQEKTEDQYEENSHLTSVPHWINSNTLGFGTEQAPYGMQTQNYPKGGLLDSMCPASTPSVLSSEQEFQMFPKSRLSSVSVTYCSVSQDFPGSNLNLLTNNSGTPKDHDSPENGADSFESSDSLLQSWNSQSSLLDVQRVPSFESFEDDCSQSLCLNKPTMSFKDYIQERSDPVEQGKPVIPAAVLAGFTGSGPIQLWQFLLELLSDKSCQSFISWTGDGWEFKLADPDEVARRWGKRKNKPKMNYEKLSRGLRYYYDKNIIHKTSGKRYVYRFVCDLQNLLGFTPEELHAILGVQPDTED
A digest of the protocol:
as §1

The target in a further assay is T9, ETV3 (Homo sapiens, UniProt P41162-2 1-143).
T9 sequence: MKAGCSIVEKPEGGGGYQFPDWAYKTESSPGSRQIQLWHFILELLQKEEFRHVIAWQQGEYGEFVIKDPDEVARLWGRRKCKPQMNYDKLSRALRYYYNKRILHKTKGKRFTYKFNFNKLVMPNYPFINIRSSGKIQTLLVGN
A digest of the protocol:
as §1

For a further assay, the target named is ETV6 (Homo sapiens, UniProt P41212 1-452). A digest of the protocol: as §1
A further assay concerns the target SPIB (Homo sapiens, UniProt Q01892 1-262). A digest of the protocol: as §1
The target in another assay is T10, ERF (Homo sapiens, UniProt P50548 1-548).
T10 sequence: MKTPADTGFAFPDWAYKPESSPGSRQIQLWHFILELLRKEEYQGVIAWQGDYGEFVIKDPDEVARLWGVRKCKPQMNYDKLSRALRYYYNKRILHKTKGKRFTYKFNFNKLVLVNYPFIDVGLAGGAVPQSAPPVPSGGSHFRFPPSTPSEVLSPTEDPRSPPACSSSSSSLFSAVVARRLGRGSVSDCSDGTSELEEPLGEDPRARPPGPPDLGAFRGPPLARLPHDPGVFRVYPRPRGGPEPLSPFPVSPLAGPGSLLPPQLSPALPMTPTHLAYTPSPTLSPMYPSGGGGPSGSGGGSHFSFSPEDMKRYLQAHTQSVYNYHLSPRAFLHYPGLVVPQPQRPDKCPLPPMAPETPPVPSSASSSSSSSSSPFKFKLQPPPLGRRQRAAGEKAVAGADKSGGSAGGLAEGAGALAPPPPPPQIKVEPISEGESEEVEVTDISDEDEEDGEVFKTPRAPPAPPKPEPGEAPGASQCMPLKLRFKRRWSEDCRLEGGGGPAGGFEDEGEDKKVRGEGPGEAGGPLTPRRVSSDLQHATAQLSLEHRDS
An outline of the steps: as §1

Another assay has as its target T11, SPDEF (Homo sapiens, UniProt O95238 1-335).
T11 sequence: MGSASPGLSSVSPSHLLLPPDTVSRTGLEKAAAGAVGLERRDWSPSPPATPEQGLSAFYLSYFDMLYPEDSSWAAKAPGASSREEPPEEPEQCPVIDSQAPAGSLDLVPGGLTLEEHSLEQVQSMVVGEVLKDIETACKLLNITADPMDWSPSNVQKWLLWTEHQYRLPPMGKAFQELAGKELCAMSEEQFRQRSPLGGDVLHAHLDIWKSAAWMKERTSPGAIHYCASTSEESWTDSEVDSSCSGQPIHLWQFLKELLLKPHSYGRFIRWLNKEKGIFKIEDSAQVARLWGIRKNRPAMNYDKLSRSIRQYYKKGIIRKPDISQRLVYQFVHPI
An outline of the steps: as §1

Another assay addresses T12, ETV7 (Homo sapiens, UniProt Q9Y603 1-341).
T12 sequence: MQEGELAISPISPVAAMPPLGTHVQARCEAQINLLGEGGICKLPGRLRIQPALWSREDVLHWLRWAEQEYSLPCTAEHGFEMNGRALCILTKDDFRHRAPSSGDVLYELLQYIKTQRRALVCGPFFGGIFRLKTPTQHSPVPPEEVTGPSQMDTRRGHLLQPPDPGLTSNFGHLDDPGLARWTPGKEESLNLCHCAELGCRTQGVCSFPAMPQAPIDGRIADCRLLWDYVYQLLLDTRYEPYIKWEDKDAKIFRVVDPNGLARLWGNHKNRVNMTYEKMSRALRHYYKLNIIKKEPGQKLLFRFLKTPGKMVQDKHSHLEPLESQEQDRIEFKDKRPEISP
An outline of the steps: as §1

Chain of ELF4 (Q99607 whole entry): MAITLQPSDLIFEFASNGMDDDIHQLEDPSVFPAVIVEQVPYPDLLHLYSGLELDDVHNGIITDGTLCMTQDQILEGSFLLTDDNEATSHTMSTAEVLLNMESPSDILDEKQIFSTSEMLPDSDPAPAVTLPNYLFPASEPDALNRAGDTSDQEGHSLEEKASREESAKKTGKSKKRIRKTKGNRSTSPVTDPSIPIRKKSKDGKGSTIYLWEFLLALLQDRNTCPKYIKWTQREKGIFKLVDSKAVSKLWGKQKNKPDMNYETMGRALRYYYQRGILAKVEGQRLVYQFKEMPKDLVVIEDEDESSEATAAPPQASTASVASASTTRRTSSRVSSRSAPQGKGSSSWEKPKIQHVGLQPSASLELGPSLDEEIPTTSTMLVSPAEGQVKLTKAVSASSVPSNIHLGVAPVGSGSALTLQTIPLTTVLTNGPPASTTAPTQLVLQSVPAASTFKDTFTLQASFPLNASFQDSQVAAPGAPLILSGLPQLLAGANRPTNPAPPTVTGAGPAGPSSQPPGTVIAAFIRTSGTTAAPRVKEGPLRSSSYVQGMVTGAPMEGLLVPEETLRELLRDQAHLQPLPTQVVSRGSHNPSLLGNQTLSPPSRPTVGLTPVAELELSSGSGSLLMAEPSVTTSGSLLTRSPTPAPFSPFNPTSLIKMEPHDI
Chain of ELF1 (P32519 whole entry): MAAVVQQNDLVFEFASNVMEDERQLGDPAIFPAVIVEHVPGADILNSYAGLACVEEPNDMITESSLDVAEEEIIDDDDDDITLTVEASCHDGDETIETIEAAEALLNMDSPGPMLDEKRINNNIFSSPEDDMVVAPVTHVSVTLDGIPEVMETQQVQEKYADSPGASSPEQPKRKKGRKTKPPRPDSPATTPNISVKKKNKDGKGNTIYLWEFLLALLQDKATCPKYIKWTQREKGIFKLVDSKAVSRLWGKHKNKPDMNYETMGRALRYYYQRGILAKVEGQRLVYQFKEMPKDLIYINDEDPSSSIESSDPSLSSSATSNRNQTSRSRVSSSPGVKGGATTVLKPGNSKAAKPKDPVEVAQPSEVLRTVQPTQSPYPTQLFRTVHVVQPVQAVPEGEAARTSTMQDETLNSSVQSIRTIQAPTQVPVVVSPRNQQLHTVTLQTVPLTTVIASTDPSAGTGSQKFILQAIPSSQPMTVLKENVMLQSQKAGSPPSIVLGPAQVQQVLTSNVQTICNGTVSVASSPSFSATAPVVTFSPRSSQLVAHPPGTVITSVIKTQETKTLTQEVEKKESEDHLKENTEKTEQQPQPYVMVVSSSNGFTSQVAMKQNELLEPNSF
Chain of SPIB (Q01892 whole entry): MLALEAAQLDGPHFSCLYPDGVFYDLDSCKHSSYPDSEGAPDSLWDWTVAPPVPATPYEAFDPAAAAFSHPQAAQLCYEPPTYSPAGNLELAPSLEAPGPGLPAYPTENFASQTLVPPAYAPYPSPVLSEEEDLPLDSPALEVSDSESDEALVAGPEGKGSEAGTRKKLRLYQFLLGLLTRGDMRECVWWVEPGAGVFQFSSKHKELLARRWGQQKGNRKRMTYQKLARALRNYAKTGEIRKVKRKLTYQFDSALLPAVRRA
Chain of ETV6 (P41212 whole entry): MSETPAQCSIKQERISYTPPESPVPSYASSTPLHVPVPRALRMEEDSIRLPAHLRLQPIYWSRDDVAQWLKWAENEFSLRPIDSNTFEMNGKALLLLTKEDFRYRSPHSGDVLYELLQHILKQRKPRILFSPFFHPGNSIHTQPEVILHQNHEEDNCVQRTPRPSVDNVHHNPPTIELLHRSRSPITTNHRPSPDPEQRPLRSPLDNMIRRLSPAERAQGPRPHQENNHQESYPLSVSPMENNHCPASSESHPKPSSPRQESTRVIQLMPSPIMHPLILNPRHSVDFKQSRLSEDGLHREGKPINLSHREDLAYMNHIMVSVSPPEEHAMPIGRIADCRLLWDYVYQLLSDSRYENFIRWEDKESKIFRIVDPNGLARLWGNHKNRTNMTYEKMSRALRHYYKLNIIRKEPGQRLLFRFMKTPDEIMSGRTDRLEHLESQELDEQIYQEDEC
Chain of ETV1 (P50549 whole entry): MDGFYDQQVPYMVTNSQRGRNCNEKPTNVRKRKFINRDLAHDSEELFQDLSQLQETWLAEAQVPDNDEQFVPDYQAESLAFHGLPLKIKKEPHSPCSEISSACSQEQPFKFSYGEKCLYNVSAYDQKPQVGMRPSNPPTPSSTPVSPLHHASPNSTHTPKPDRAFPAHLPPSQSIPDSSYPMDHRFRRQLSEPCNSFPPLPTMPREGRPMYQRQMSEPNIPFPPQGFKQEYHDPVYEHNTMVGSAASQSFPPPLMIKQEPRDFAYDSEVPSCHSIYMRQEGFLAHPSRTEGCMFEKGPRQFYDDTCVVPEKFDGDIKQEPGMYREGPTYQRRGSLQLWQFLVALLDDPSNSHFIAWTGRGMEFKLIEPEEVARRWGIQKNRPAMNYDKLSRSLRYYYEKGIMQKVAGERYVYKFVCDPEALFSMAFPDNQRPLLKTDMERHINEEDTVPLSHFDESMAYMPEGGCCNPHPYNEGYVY

For the sequence CCCCAG, the binding signal is 1 fold enrichment (6-mer frequency, TF over GST control) with ELK1; 1.05 fold enrichment (6-mer frequency, TF over GST control) with ERG; 1.04 fold enrichment (6-mer frequency, TF over GST control) with ELF1; 1 fold enrichment (6-mer frequency, TF over GST control) with EHF; 1.04 fold enrichment (6-mer frequency, TF over GST control) in the assay with SPI1; 1.14 fold enrichment (6-mer frequency, TF over GST control) with SPIC. Also, the binding signal with ELF4 is 1.04 fold enrichment (6-mer frequency, TF over GST control); with ELK4 it was 1.24 fold enrichment (6-mer frequency, TF over GST control); with ELF3, 1.16 fold enrichment (6-mer frequency, TF over GST control); with ETV1, 1.11 fold enrichment (6-mer frequency, TF over GST control); with ETV3L, 1.11 fold enrichment (6-mer frequency, TF over GST control); with ETS2 it was 1.04 fold enrichment (6-mer frequency, TF over GST control). Also, the binding signal in the assay with ETV3 is 1.07 fold enrichment (6-mer frequency, TF over GST control); in the assay with ETV6, 1.03 fold enrichment (6-mer frequency, TF over GST control).
Consider GATCTA, for which the binding signal with ELK1 was 1.12 fold enrichment (6-mer frequency, TF over GST control); in the assay with ELF1, 1.03 fold enrichment (6-mer frequency, TF over GST control); with SPI1, 1 fold enrichment (6-mer frequency, TF over GST control); with SPIB, 1.06 fold enrichment (6-mer frequency, TF over GST control); with SPIC it was 1.01 fold enrichment (6-mer frequency, TF over GST control); with ELF4, 1.04 fold enrichment (6-mer frequency, TF over GST control). The binding signal with ELK4 is 1.05 fold enrichment (6-mer frequency, TF over GST control); in the assay with ELF3, 1.07 fold enrichment (6-mer frequency, TF over GST control); with ERF, 1.04 fold enrichment (6-mer frequency, TF over GST control); with ETV3L, 1.03 fold enrichment (6-mer frequency, TF over GST control); with ETS2, 1.04 fold enrichment (6-mer frequency, TF over GST control); in the assay with SPDEF, 1.1 fold enrichment (6-mer frequency, TF over GST control). Moreover, the binding signal in the assay with ETV7 was 1.1 fold enrichment (6-mer frequency, TF over GST control); with ETV3 it was 1.04 fold enrichment (6-mer frequency, TF over GST control).
